In the supplement of paper PMC10849652:
About 7,900 targets were measured; listed, in parts, are those with a hit and a random draw of the rest. About 0.6% of all pairs of compound and target were hits.

Key:
Test in all cases: log2 fold change, soluble protein after heating vs DMSO (PISA); higher = thermal stabilisation; K562 cells, 10 uM, 30 min; active = over 0.2 and 3.5 SD of the protein, either way, in both replicates (recomputed)
[1] = compound: C1COCCN1CCN2C3=CC=CC=C3N=C2NC(=O)C4=CC(=CC=C4)[N+](=O)[O-] [IRAK-1-4 Inhibitor I]
Procedure, shortened: (§1)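 Aliquots of K562 cells (2×10^6 cells/mL) treated with 10 μM compound for 30 min were heated for 3 min over 48°C-58°C. After pooling and extraction in PBS with 0.5% NP-40 at 4°C, soluble protein from a 21,000xg, 90 min spin was quantified by TMTpro 16plex LC-MS/MS with channel sums equalised. Thermal stability is expressed against control samples, from duplicates, as a log2 fold change.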

[2] = compound: C=CC(=O)N1CCC[C@@H](n2nc(-c3ccc(Oc4ccccc4)cc3)c3c(N)ncnc32)C1 [ibrutinib]
Procedure, shortened: as §1

[3] = compound: CC(=O)c1cnc2ccc(-c3cc(Cl)c(O)c(Cl)c3)nc2c1N[C@H]1CC[C@H](CN(C)C)CC1
Procedure, shortened: as §1

[4] = compound: CC(C)(C)Cn1c(N)nc2ccc(-c3[nH]c(C(C)(C)C)nc3-c3ccc(F)cc3)nc21 [ralimetinib]
Procedure, shortened: as §1

[5] = compound: CC(C)(O)CC(=O)NCCn1ccc2ncnc(Nc3ccc(Oc4cccc(C(F)(F)F)c4)c(Cl)c3)c21
Procedure, shortened: as §1

[6] = compound: CC(C)C1=C2N=C(C=C(N2N=C1)NCC3=CC=CC=C3)NCCCCCCN
Procedure, shortened: as §1

[7] = compound: CC(C)C[C@@H](C=O)NC(=O)[C@H](CC(C)C)NC(=O)[C@H](CC(C)C)NC(=O)OCc1ccccc1
Procedure, shortened: as §1

[8] = compound: CC(C)N(C[C@H]1O[C@@H](n2cnc3c(N)ncnc32)[C@H](O)[C@@H]1O)[C@H]1C[C@@H](CCc2nc3cc(C(C)(C)C)ccc3[nH]2)C1 [pinometostat]
Procedure, shortened: as §1

[9] = compound: CC1=C(C(CC(=O)N1)C2=CC=C(C=C2)C(F)(F)F)C(=O)NC3=C(C=C4C(=C3)C=NN4)F
Procedure, shortened: as §1

[10] = compound: CC1=C(C2=C(C=C1)C(=O)C3=CC=CC=C3N2CCCN)C
Procedure, shortened: as §1

[11] = compound: CC1=C(C=C(C=C1)NC(=O)C2=CC(=CC=C2)C(C)(C)C#N)NC3=CC4=C(C=C3)N=CN(C4=O)C
Procedure, shortened: as §1

[12] = compound: CC1=C(C=C(C=C1)NC(=O)C2=CC(=CC=C2)N(C)C)NC(=O)C3=CC=C(C=C3)O
Procedure, shortened: as §1

[13] = compound: CC1=CC=C(C=C1)SC2=C3C=C(SC3=CN=C2)C(=O)N
Procedure, shortened: as §1

[14] = compound: CC1=NC(=CC=C1)C2=C(N=C(N2)C(C)(C)C)C3=CC4=NC=CN=C4C=C3
Procedure, shortened: as §1

[15] = compound: CCCCN(Cc1ccc(C(=O)NO)cc1)C(=O)Nc1ccccc1 [Nexturastat A]
Procedure, shortened: as §1

[16] = compound: CCCS(=O)(=O)Nc1ccc(F)c(C(=O)c2c[nH]c3ncc(-c4ccc(Cl)cc4)cc23)c1F [vemurafenib]
Procedure, shortened: as §1

[17] = compound: CCCS(=O)(=O)Nc1ccc(F)c(C(=O)c2c[nH]c3ncc(Cl)cc23)c1F
Procedure, shortened: as §1

[18] = compound: CCCc1cc(C)[nH]c(=O)c1CNC(=O)c1cc(-c2ccnc(N3CCN(C)CC3)c2)cc2c1cnn2C(C)C
Procedure, shortened: as §1

[19] = compound: CCN(CC)Cc1ccc2cc(COC(=O)Nc3ccc(C(=O)NO)cc3)ccc2c1 [givinostat]
Procedure, shortened: as §1

[20] = compound: CCN(CCCOc1ccc2c(Nc3cc(CC(=O)Nc4cccc(F)c4)[nH]n3)ncnc2c1)CCOP(=O)(O)O [barasertib]
Procedure, shortened: as §1

Measured: log2 fold change

UQCR10 (UniProt Q9UDW1)
Chain of UniProt Q9UDW1 (Q9UDW1 whole entry, looked up): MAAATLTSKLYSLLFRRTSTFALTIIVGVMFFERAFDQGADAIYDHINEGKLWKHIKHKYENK
inactive: [1] 0.036 | [2] 0.019 | [3] -0.077 | [4] -0.05 | [5] -0.056 | [6] 0.031 | [7] -0.127 | [8] -0.016 | [9] -0.008 | [10] 0.057 | [11] 0.103 | [12] -0.086 | [13] 0.069 | [14] -0.014 | [15] -0.049 | [16] -0.042 | [17] -0.018 | [18] 0.007 | [19] -0.05 | [20] -0.042

UBE2Q1 (UniProt Q7Z7E8)
Chain of UniProt Q7Z7E8 (Q7Z7E8 whole entry, looked up): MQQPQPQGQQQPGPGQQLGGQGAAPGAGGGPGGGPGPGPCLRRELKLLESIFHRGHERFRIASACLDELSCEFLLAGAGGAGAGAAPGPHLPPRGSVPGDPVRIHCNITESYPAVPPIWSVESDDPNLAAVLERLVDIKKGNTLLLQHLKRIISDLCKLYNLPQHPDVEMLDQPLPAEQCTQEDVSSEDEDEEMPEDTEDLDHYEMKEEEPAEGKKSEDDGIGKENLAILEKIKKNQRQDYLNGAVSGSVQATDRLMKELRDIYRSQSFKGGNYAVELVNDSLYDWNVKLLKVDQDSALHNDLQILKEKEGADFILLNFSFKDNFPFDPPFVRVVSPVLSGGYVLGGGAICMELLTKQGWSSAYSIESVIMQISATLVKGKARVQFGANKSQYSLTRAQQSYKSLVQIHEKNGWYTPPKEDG
inactive: [1] 0.024 | [2] -0.012 | [3] 0.029 | [4] -0.015 | [5] -0.062 | [6] -0.192 | [7] -0.11 | [8] 0.005 | [9] -0.01 | [10] -0.006 | [11] 0.093 | [12] -0.041 | [13] -0.003 | [14] -0.037 | [15] 0.008 | [16] 0.011 | [17] 0.114 | [18] -0.031 | [19] 0.022 | [20] 0.068

WDR37 isoform 2 (UniProt Q9Y2I8)
Chain of UniProt Q9Y2I8 (Q9Y2I8 whole entry, looked up): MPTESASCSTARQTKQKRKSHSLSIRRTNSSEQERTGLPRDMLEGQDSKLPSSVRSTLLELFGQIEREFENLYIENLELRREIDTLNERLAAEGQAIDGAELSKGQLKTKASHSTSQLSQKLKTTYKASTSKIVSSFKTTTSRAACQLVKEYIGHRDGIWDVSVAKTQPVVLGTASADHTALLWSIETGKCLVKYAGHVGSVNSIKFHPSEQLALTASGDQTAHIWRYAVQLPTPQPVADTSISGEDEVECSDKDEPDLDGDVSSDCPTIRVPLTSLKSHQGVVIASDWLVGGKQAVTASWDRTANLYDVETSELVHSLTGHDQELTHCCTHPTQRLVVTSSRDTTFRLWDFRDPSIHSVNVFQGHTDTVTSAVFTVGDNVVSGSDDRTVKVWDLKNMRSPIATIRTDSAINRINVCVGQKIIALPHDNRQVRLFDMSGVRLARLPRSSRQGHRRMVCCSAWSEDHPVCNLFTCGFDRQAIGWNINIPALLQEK
active: [3] -0.39
inactive: [1] 0.144 | [2] -0.06 | [4] -0.063 | [5] -0.118 | [6] -0.011 | [7] 0.126 | [8] -0.029 | [9] -0.015 | [10] 0.144 | [11] 0.013 | [12] 0.068 | [13] -0.019 | [14] -0.138 | [15] 0.039 | [16] 0.01 | [17] 0.012 | [18] 0.028 | [19] -0.018 | [20] 0.04

TNPO3 (UniProt Q9Y5L0)
Chain of UniProt Q9Y5L0 (Q9Y5L0 whole entry, looked up): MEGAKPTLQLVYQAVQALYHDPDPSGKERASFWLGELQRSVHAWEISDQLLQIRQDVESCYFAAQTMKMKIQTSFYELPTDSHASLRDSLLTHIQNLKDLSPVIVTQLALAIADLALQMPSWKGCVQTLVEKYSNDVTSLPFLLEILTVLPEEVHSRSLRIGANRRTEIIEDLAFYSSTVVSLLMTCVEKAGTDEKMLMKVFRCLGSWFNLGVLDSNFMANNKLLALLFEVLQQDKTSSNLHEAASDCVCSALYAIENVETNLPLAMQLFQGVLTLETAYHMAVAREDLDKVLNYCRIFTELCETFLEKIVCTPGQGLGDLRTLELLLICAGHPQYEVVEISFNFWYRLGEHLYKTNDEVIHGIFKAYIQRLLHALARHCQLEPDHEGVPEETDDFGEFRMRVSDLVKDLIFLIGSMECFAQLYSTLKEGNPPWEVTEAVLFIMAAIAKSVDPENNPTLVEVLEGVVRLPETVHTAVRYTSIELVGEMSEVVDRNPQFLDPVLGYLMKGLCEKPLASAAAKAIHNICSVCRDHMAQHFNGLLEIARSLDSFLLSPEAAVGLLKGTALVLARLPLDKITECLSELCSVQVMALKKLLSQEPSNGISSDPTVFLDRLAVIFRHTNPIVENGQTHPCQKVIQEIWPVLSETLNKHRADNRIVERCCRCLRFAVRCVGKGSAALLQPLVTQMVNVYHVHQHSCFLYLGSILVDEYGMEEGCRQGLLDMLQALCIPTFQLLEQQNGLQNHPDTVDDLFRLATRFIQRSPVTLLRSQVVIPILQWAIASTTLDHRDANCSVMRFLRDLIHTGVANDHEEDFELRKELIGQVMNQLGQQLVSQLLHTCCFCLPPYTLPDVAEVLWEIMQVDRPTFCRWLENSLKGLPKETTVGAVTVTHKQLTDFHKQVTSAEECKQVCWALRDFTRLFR
inactive: [1] -0.006 | [2] -0.02 | [3] -0.014 | [4] 0.024 | [5] -0.156 | [6] -0.154 | [7] -0.08 | [8] 0.006 | [9] 0.036 | [10] -0.02 | [11] 0.028 | [12] 0.004 | [13] 0.057 | [14] 0.003 | [15] -0.036 | [16] 0.069 | [17] 0.08 | [18] 0.003 | [19] 0.029 | [20] 0.019

TMEM9 (UniProt Q9P0T7)
Chain of UniProt Q9P0T7 (Q9P0T7 whole entry, looked up): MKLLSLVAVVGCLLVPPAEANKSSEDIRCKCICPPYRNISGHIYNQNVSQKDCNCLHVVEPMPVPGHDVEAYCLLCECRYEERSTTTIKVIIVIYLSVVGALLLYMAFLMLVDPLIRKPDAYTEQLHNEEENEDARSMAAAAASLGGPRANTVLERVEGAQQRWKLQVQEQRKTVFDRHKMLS
inactive: [1] 0.076 | [2] 0.039 | [3] 0.012 | [4] -0.003 | [5] -0.07 | [6] -0.211 | [7] 0.064 | [8] -0.042 | [9] 0.067 | [10] -0.013 | [11] -0.024 | [12] -0.041 | [13] 0.057 | [14] -0.008 | [15] 0 | [16] 0.028 | [17] 0.091 | [18] -0.062 | [19] 0.039 | [20] 0.019

VRK1 (UniProt Q99986)
Chain of UniProt Q99986 (Q99986 whole entry, looked up): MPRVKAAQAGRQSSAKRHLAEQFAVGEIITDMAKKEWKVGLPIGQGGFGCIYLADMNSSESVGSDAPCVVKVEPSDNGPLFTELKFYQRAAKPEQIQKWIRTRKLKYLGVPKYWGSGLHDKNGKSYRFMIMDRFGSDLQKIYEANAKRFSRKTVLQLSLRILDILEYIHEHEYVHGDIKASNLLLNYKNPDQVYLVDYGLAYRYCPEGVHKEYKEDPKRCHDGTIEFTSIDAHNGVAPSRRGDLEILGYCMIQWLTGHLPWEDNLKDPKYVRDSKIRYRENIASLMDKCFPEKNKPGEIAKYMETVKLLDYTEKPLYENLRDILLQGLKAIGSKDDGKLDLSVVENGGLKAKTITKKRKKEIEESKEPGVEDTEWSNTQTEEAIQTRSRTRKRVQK
active: [10] 0.433
inactive: [1] -0.041 | [2] 0.032 | [3] 0.338 | [4] -0.033 | [5] -0.32 | [6] -0.013 | [7] 0.055 | [8] -0.008 | [9] -0.027 | [11] -0.089 | [12] -0.121 | [13] 0.096 | [14] 0.063 | [15] -0.085 | [16] 0.122 | [17] 0.072 | [18] 0.108 | [19] 0.046 | [20] 0.075

XPOT (UniProt O43592)
Chain of UniProt O43592 (O43592 whole entry, looked up): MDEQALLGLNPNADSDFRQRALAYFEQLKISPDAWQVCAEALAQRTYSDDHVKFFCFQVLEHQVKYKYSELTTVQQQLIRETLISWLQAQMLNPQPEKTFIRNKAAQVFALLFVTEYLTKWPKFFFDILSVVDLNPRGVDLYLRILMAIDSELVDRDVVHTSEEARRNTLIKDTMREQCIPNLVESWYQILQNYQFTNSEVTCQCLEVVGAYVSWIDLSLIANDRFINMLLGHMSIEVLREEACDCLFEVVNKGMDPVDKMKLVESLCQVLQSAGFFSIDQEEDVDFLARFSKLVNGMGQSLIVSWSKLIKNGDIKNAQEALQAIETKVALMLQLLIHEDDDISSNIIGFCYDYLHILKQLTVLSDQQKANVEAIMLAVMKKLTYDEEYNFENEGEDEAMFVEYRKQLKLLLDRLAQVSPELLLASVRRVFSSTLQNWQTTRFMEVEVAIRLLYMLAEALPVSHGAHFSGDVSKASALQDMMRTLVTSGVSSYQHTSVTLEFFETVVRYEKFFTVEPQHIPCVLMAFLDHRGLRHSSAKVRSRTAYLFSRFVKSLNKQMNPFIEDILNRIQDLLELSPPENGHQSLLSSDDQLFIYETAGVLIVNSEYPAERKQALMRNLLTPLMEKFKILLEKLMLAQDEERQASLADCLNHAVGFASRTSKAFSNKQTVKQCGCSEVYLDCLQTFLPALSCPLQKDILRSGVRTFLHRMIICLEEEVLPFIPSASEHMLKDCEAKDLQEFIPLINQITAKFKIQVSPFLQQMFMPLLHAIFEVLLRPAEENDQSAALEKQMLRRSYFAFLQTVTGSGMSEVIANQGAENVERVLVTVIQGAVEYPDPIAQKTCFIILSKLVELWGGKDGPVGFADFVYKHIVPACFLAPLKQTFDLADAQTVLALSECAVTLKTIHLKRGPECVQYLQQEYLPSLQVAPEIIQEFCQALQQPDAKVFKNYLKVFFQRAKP
active: [6] -0.345
inactive: [1] -0.035 | [2] -0.061 | [3] 0.064 | [4] -0.079 | [5] -0.146 | [7] 0.053 | [8] 0.03 | [9] 0.001 | [10] 0.033 | [11] 0.018 | [12] -0.031 | [13] 0.023 | [14] 0.029 | [15] -0.012 | [16] 0.039 | [17] 0.128 | [18] 0.014 | [19] 0.007 | [20] 0.08

WASHC5 (UniProt Q12768)
inactive: [1] -0.042 | [2] 0.007 | [3] -0.024 | [4] 0.072 | [5] -0.116 | [7] 0.003 | [8] 0.067 | [9] -0.049 | [10] -0.014 | [11] -0.011 | [12] -0.011 | [13] 0 | [14] -0.006 | [15] 0.052 | [16] 0.004 | [17] 0.004 | [18] 0.065 | [19] 0.085 | [20] 0.077
active: [6] -0.277

UBR2 (UniProt Q8IWV8)
active: [7] 0.351
inactive: [1] 0.002 | [2] -0.102 | [3] -0.11 | [4] 0.029 | [5] -0.086 | [6] -0.058 | [8] 0.137 | [9] -0.01 | [10] 0.076 | [11] 0.079 | [12] -0.08 | [13] 0.048 | [14] -0.03 | [15] 0.078 | [16] 0.029 | [17] 0.037 | [18] -0.038 | [19] 0.192 | [20] 0.046

TOP2A isoform 4 (UniProt P11388)
active: [10] -0.968
inactive: [1] -0.145 | [2] 0.116 | [3] 0.154 | [4] 0.324 | [5] 0 | [6] -0.125 | [7] 0.261 | [8] 0.533 | [9] 0.041 | [11] 0.081 | [12] -0.006 | [13] -0.083 | [14] -0.094 | [15] 0.234 | [16] -0.213 | [17] 0.042 | [18] 0.182 | [19] 0.207 | [20] -0.054

TXNIP (UniProt Q9H3M7)
Chain of UniProt Q9H3M7 (Q9H3M7 whole entry, looked up): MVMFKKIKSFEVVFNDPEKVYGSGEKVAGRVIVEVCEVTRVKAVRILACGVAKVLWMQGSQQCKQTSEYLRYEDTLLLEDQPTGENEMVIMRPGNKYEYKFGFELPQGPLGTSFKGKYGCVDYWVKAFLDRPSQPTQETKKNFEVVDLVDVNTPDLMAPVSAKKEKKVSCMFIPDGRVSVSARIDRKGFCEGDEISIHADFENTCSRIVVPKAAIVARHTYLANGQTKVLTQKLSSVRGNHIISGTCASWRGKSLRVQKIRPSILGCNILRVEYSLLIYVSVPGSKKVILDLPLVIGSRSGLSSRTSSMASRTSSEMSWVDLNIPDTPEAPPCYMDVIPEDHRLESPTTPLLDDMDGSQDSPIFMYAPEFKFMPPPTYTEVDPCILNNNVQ
active: [10] -0.42
inactive: [1] 0.05 | [2] 0.016 | [3] -0.053 | [4] 0.13 | [5] 0.072 | [6] -0.371 | [7] 0.128 | [8] -0.083 | [9] -0.097 | [11] -0.04 | [12] 0.003 | [13] -0.115 | [14] 0.034 | [15] 0.177 | [16] -0.005 | [17] -0.079 | [18] 0.001 | [19] -0.06 | [20] 0.033

WRB (UniProt O00258)
Chain of UniProt O00258 (O00258 whole entry, looked up): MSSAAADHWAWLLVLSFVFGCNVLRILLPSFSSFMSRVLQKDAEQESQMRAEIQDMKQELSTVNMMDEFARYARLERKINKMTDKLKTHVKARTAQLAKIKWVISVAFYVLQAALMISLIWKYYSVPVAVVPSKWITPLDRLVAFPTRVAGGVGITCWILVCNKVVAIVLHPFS
active: [15] -0.25
inactive: [1] 0.006 | [2] 0.014 | [3] -0.074 | [4] 0.004 | [5] 0.015 | [6] 0.043 | [7] -0.043 | [8] -0.032 | [9] -0.006 | [10] 0.011 | [11] -0.046 | [12] -0.11 | [13] -0.007 | [14] -0.023 | [16] 0.108 | [17] -0.037 | [18] -0.074 | [19] 0.032 | [20] -0.014

VPS51 (UniProt Q9UID3)
inactive: [1] 0.016 | [2] -0.015 | [3] 0.009 | [4] 0.024 | [5] -0.042 | [6] -0.115 | [7] 0.001 | [8] 0.05 | [9] 0.033 | [10] 0.105 | [11] 0 | [12] -0.031 | [13] -0.045 | [14] 0.017 | [15] 0.032 | [16] 0.034 | [17] 0.021 | [18] 0.032 | [19] 0.071 | [20] 0.059

TRMT61A (UniProt Q96FX7)
Chain of UniProt Q96FX7 (Q96FX7 whole entry, looked up): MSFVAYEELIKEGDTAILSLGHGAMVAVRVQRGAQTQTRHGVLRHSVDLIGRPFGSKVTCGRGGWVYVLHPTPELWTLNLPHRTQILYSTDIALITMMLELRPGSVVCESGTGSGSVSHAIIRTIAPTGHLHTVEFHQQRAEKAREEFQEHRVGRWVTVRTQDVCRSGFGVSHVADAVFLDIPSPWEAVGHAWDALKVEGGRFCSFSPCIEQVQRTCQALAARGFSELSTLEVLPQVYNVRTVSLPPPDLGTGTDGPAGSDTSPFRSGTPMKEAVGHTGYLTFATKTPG
inactive: [1] 0.07 | [2] 0.14 | [3] -0.002 | [4] 0.06 | [5] 0.109 | [6] -0.099 | [7] 0.086 | [8] 0.188 | [9] -0.034 | [10] -0.401 | [11] 0 | [12] 0.056 | [13] -0.013 | [14] -0.083 | [15] 0.204 | [16] -0.119 | [17] -0.009 | [18] 0.114 | [19] 0.038 | [20] -0.091

WDR18 (UniProt Q9BV38)
Chain of UniProt Q9BV38 (Q9BV38 whole entry, looked up): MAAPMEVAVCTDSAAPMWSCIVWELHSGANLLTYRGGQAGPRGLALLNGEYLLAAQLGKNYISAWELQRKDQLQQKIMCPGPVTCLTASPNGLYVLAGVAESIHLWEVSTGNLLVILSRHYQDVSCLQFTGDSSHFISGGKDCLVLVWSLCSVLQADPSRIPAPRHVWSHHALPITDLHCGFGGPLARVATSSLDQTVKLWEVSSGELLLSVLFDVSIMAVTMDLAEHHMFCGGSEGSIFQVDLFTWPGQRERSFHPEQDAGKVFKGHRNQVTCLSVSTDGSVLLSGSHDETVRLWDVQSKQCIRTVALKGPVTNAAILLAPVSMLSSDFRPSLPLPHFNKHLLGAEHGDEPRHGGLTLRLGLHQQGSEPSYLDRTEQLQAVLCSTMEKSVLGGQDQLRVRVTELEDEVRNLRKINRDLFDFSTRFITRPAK
active: [10] -0.962
inactive: [1] -0.005 | [2] -0.03 | [3] -0.007 | [4] 0.064 | [5] 0.025 | [6] 0.008 | [7] -0.102 | [8] 0.028 | [9] 0.011 | [11] -0.042 | [12] 0.08 | [13] 0.016 | [14] 0.014 | [15] -0.035 | [16] 0.04 | [17] -0.003 | [18] 0.004 | [19] -0.025 | [20] 0.013

WDR43 (UniProt Q15061)
active: [10] 0.222
inactive: [1] 0.023 | [2] 0.019 | [3] 0.012 | [4] -0.088 | [5] -0.003 | [6] 0.199 | [7] -0.039 | [8] -0.035 | [9] 0.009 | [11] -0.015 | [12] 0.018 | [13] 0.009 | [14] -0.001 | [15] -0.097 | [16] -0.027 | [17] 0.012 | [18] -0.061 | [19] -0.007 | [20] -0.033
